Test results published in PubChem BioAssay (NCATS).
Results filed as inconclusive are left out. Where a call stands in place of a potency, no number is given. Calls of active or inactive are those of the source. The call rests on the fitted dose curve; in most records, active means well fitted cell-killing curve with a large enough effect; inconclusive means small, poorly fitted or top-dose-only effect; inactive means flat fitted curve, though single readings scatter.

Assay: Cell Viability - LYMP2-023 (AID 975);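 further: cells exposed to compound for 24 hours at 37 °C; nearly all actives have a fitted effect of over 55% in size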; further: potency means the concentration at half of the fitted maximal effect
Details: LYMP2-023 lymphoblastoid cell viability; series mostly up to 92.2 µM
Outline: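 2500 cells/well, 5 hr 37 C; cpd 24 hr 37 C; CellTiter-Glo, 30 min RT; luminescence. qHTS conc-response, Hill fit -> AC50. Pos ctrl tetraoctylammonium bromide.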

| Compound | Potency |
| --- | --- |
| Nc1cnn([C@@H]2O[C@H](CO)[C@@H](O)[C@H]2O)c(=O)n1 | inactive |
| CCCCCCCCOc1ccc(C(=O)O)cc1 | inactive |
| Oc1c(Cl)cc(Cl)c(Cl)c1Cl | inactive |
| CC(C)OCC1CO1 (stereo unspecified) | inactive |
| CCCCNCC | inactive |
| O=c1[nH]ncc2ccccc12 | inactive |
| c1ccc(COCc2ccccc2)cc1 | inactive |
| O=[N+]([O-])c1cccc(I)c1 | inactive |
| Nc1ccc2c(c1)C(=O)c1ccccc1C2=O | inactive |
| Nc1ccc(N=Nc2ccccc2)c(N)c1 | inactive |
| Cc1ccc(C(=O)O)cc1[N+](=O)[O-] | inactive |
| COc1ccc([N+](=O)[O-])cc1N | inactive |
| OCC(CO)(CBr)CBr | inactive |
| Oc1ccc2c(c1)OCO2 | inactive |
| CC(=O)OC1CC(C)OC(C)O1 (stereo unspecified) | inactive |
| O=C(OCc1ccccc1)c1ccccc1O | inactive |
| C/C=C/C=C/C=O | 50.1 µM (active) |
| CCN(CC)c1ccc2c(C)cc(=O)oc2c1 | inactive |
| CC(=O)OC(C(=O)c1ccccc1)c1ccccc1 (stereo unspecified) | inactive |
| CCCCCCN | inactive |
| CC(=O)Nc1cccc(C)c1 | inactive |
| COc1ccc(C)cc1N | inactive |
| C[C@@H]1CC2(OC(O)[C@]3(C)O[C@H]23)O[C@H]2C[C@@]3(C)[C@@H]4CC[C@H]5C(C)(C)C(O[C@@H]6OC[C@@H](O)[C@H](O)[C@H]6O)CC[C@@]56C[C@@]46CC[C@]3(C)[C@@H]12 (stereo partly specified) | inactive |
| C=CC1CO1 (stereo unspecified) | inactive |
| COc1cc(-c2ccc(N=C=O)c(OC)c2)ccc1N=C=O | inactive |
| COc1ccc(C(=O)Nc2ccccc2)cc1[N+](=O)[O-] | inactive |

Assay: Cell Viability - LYMP2-025 (AID 976);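 further: cells exposed to compound for 24 h at 37 °C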
Details: LYMP2-025 lymphoblastoid cell viability; series mostly up to 92.2 µM
Outline: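 Seed 2500 LYMP2-025 cells/well; 5 hr at 37 C; add compound; 24 hr at 37 C; add CellTiter-Glo; 30 min RT; read luminescence. AC50 from Hill-modelled concentration-response.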

| Compound | Potency |
| --- | --- |
| CCCCCCc1ccc(-c2ccc(C#N)cc2)cc1 | inactive |
| Nc1cnn([C@@H]2O[C@H](CO)[C@@H](O)[C@H]2O)c(=O)n1 | inactive |
| CCCCCCCCOc1ccc(C(=O)O)cc1 | inactive |
| C/C(Cl)=C/CCl | inactive |
| CCCCNCC | inactive |
| O=c1[nH]ncc2ccccc12 | inactive |
| c1ccc(COCc2ccccc2)cc1 | inactive |
| O=[N+]([O-])c1cccc(I)c1 | inactive |
| Nc1ccc2c(c1)C(=O)c1ccccc1C2=O | inactive |
| c1ccc2c(c1)ccc1ccccc12 | inactive |
| Nc1ccc(N=Nc2ccccc2)c(N)c1 | inactive |
| Cc1ccc(C(=O)O)cc1[N+](=O)[O-] | inactive |
| COc1ccc([N+](=O)[O-])cc1N | inactive |
| Nc1cc(C(=O)O)c(O)c(S(=O)(=O)O)c1 | inactive |
| Oc1ccc2c(c1)OCO2 | inactive |
| c1ccncc1 | inactive |
| CC(=O)OC1CC(C)OC(C)O1 (stereo unspecified) | inactive |
| O=C(OCc1ccccc1)c1ccccc1O | inactive |
| c1c[nH]cn1 | inactive |
| c1ccc(SCCSc2ccccc2)cc1 | inactive |
| CC(=O)OC(C(=O)c1ccccc1)c1ccccc1 (stereo unspecified) | inactive |
| CCCCCCN | inactive |
| C[C@@H]1CC2(OC(O)[C@]3(C)O[C@H]23)O[C@H]2C[C@@]3(C)[C@@H]4CC[C@H]5C(C)(C)C(O[C@@H]6OC[C@@H](O)[C@H](O)[C@H]6O)CC[C@@]56C[C@@]46CC[C@]3(C)[C@@H]12 (stereo partly specified) | inactive |
| O=[N+]([O-])c1ccccc1Nc1ccccc1 | inactive |
| COc1ccc(C(=O)Nc2ccccc2)cc1[N+](=O)[O-] | inactive |
